Entries with a potency or affinity are not part of this list.
tested on: Cryptococcus neoformans; conditions: Concentration 20 uM; ASSAY_TEST Inhibition of Fungal Growth; detection method Resazurin; Absorption (OD600-OD570); plate type 384well; NBS; CORNING #3640

| SMILES | Inhibition [%] |
| --- | --- |
| Cl.FC(F)(F)c1cccc(N2CCNCC2)c1 [N- (3-TRIFLUOROMETHYLPHENYL)PIPERAZINE HYDROCHLORIDE (TFMPP)] | -3.92 |
| Cl.O=C1CC2(CCCC2)CC(=O)N1CCCCN1CCN(c2ncccn2)CC1 [BUSPIRONE HYDROCHLORIDE] | -4.43 |
| Cl.Oc1ccc2c3c1OC1C(O)CC[C@@]4(O)[C@@H](C2)N(CC2CCC2)CC[C@]314 (some centres undefined) | -7.08 |
| CC(C)c1cccc(C(C)C)c1O [PROPOFOL] | -1.51 |
| O.O=P1(N(CCCl)CCCl)NCCCO1 (centres undefined) [CYCLOPHOSPHAMIDE] | 1.2 |
| CCC(COC(=O)c1cc(OC)c(OC)c(OC)c1)(c1ccccc1)N(C)C.O=C(O)/C=C\C(=O)O (centres undefined) | -7.66 |
| Cc1ncc2n1-c1ccc(Cl)cc1C(c1ccccc1F)=NC2.Cl [MIDAZOLAM HYDROCHLORIDE] | -0.63 |
| CCOC(=O)C1=C(COCCN)NC(C)=C(C(=O)OC)C1c1ccccc1Cl (centres undefined) [AMLODIPINE] | -10.38 |
| Cc1ccnc2c1NC(=O)c1cccnc1N2C1CC1 [NEVIRAPINE] | -2.57 |
| CC(=O)CC(c1ccccc1)c1c([O-])c2ccccc2oc1=O.[Na+] (centres undefined) [WARFARIN SODIUM] | 0.59 |
| CN1C(=O)CN=C(c2ccccc2)c2cc(Cl)ccc21 [DIAZEPAM] | -1.5 |
| Br.COc1ccc2c3c1O[C@H]1C[C@@H](O)C=C[C@@]31CCN(C)C2 [GALANTAMINE HYDROBROMIDE] | -5.72 |
| COc1cc(N)c(Cl)cc1C(=O)NC1CN2CCC1CC2.Cl.O (centres undefined) [ZACOPRIDE HYDROCHLORIDE] | 0.38 |
| Br.CN1[C@@H]2CC(OC(=O)[C@H](CO)c3ccccc3)C[C@H]1[C@@H]1O[C@@H]12.O.O.O (some centres undefined) | -4.17 |
| CC(=O)[C@H]1CC[C@H]2[C@@H]3CCC4=CC(=O)CC[C@]4(C)[C@H]3CC[C@]12C [PROGESTERONE] | -1.48 |
| NC1=NC(=O)C(c2ccccc2)O1 (centres undefined) [PEMOLINE] | -5.45 |
| C[N+]1(CCC(C(N)=O)(c2ccccc2)c2ccccc2)CCCCC1.[Br-] [FENPIVERINIUM BROMIDE] | -1.41 |

| SMILES | Inhibition [%] |
| --- | --- |
| C[N+]1(C)CCC(OC(=O)C(O)(c2ccccc2)C2CCCC2)C1.[Br-] (centres undefined) [GLYCOPYRRONIUM BROMIDE] | -2.52 |
| CC(C)NCC(O)c1ccc(O)c(O)c1.Cl (centres undefined) [ISOPROTERENOL HYDROCHLORIDE] | 0.22 |
| CN1[C@@H]2CC[C@H]1C[C@@H](OC(=O)c1c[nH]c3ccccc13)C2.Cl | -7.07 |
| CN[C@@H]1C[C@@H](c2ccc(Cl)c(Cl)c2)c2ccccc21.Cl [INDATRALINE HYDROCHLORIDE] | -6.06 |
| O=C(O[C@@H]1Cc2c(O)cc(O)cc2O[C@@H]1c1cc(O)c(O)c(O)c1)c1cc(O)c(O)c(O)c1 [EPIGALOCATECHIN GALLATE] | -2.04 |
| C[C@]12CCC(=O)C=C1CC[C@@H]1[C@@H]2CC[C@@]2(C)[C@H]1CC[C@]2(C)O [METHYLTESTOSTERONE] | 0 |
| CC[C@]1(O)CC[C@H]2[C@@H]3CCC4=CCCC[C@@H]4[C@H]3CC[C@@]21C [ETHYLESTRENOL] | -2.32 |
| CCC1(c2ccc(N)cc2)CCC(=O)NC1=O (centres undefined) [AMINOGLUTETHIMIDE] | -5.32 |
| C[N+]1(C)CCCC(OC(=O)C(O)(c2ccccc2)c2ccccc2)C1.[Br-] (centres undefined) [MEPENZOLATE BROMIDE] | -1.1 |
| COC(=O)C1=C(C)NC(C)=C(C(=O)OC)C1c1ccccc1[N+](=O)[O-] [NIFEDIPINE] | -4.99 |
| C[C@H](CCC(=O)O)[C@H]1CC[C@H]2[C@@H]3[C@@H](O)C[C@@H]4C[C@H](O)CC[C@]4(C)[C@H]3CC[C@]12C [URSODIOL] | -2.96 |
| Cl.O.Oc1ccc2c3c1O[C@H]1c4[nH]c5ccccc5c4C[C@@]4(O)C(C2)N(CC2CC2)CC[C@]314 | -5.72 |
| CN1C(=O)COc2c(C(=O)NC3CN4CCC3CC4)cc(Cl)cc21.Cl (centres undefined) | -3.23 |
| CCOC(=O)c1cncn1[C@H](C)c1ccccc1 [ETOMIDATE] | 0.21 |
| C=C(C)[C@@H]1[C@H]2OC(=O)[C@@H]1[C@]1(O)C[C@H]3O[C@]34C(=O)O[C@H]2[C@]14C.CC(C)(O)[C@@H]1[C@H]2OC(=O)[C@@H]1[C@]1(O)C[C@H]3O[C@]34C(=O)O[C@H]2[C@]14C | -5.47 |
| Cl.NCC(O)c1ccc(O)c(O)c1 (centres undefined) | -2.98 |
| Cl.NCCc1ccc(O)c(O)c1 [DOPAMINE HYDROCHLORIDE] | -1.49 |

From ChEMBL document CHEMBL4513141, “CO-ADD screening of NIH (USA) - Clinical Collection” (2021)
